# Reference: PubChem BioAssay (EPA / NIEHS)
# Inconclusive results are not listed. Where a structure was tested more than once in an assay, its records may differ in their call. Active and inactive are the calls of the source. How the source made its calls: active means hit-call score of the fitted dose curve at least 0.9, where 1 is the maximum; inconclusive means response in the unintended direction; inactive means score below 0.9.
# Target: guinea pig Sigma Receptor, Non-selective Binding, SIGMAR1 (gene 100135589) (UniProt Q60492)
# Experiment: NVS_OR_gSIGMA_NonSelective: NovaScreen (NVS) Nuclear Receptor Binding Assay for guinea pig Sigma Receptor, Non-selective Binding (AID 2283367)
# Outline: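 Test chemicals were screened in duplicate at 25 uM, then in concentration series if active, against radioligand binding to guinea pig brain membranes; filtration and scintillation counting at 1 h measured remaining bound ligand.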
# Sequence of guinea pig Sigma Receptor, Non-selective Binding, SIGMAR1 (gene 100135589) (Q60492 whole entry, looked up): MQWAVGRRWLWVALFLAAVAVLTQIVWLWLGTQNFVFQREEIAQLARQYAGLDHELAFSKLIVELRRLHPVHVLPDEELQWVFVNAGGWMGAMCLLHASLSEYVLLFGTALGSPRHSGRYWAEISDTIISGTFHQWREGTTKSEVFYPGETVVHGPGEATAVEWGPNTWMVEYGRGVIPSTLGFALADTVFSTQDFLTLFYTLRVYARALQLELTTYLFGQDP
row,SMILES,AC50
1,CCC(C)OC(=O)N1CCCCC1CCO (configuration not stated),31.1 µM (active)
2,CCCOC(=O)NCCCN(C)C,11.3 µM (active)
3,CC(=O)[C@H]1CC[C@H]2[C@@H]3CCC4=CC(=O)CC[C@]4(C)[C@H]3CC[C@]12C,1.16 µM (active)

# Target: human Adenosine Transporter (Adot), SLC29A1 (gene 2030) (UniProt Q99808)
# Experiment: NVS_TR_hAdoT: NovaScreen (NVS) Transporter Assay for human Adenosine Transporter (Adot) (AID 2283368)
# Outline: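 Binding displacement on U937 extracted protein, read 1 h post-dose by filtration and scintillation counting. Primary duplicate test at 25 uM, then singleton concentration series with 50 uM top; DMSO baseline.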
# Sequence of human Adenosine Transporter (Adot), SLC29A1 (gene 2030) (Q99808 whole entry, looked up): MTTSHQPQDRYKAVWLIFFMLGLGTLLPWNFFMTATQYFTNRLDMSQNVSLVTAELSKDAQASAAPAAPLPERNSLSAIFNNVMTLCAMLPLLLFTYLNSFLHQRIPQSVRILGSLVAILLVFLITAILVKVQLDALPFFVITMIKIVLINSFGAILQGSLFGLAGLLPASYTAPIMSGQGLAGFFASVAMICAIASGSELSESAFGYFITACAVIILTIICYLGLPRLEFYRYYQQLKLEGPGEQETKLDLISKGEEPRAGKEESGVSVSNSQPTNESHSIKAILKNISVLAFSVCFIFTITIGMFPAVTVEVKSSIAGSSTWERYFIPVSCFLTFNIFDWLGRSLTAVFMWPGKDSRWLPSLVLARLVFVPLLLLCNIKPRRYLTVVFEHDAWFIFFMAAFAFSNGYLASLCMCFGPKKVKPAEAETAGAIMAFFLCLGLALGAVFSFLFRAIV
SMILES,outcome,AC50
CCC(O)=C1C(=O)CC(C(=O)O)CC1=O (configuration not stated),inactive,
OB(O)O,inactive,
CC(=O)[C@H]1CC[C@H]2[C@@H]3CCC4=CC(=O)CC[C@]4(C)[C@H]3CC[C@]12C,,6.22 µM (active)

# Test system: guinea pig Dopamine Transporter (DAT), gene 100714898
# Experiment: NVS_TR_gDAT: NovaScreen (NVS) Transporter Assay for guinea pig Dopamine Transporter (DAT) (AID 2283369);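 further: active compounds lower bound radioligand signal relative to DMSO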
# Outline: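 Primary pass: duplicate wells at 25 uM, threshold e.g. 30% inhibition. Follow-up: singleton concentration-response, highest 50 uM. Radioligand binding on guinea pig striatal membranes, 2 h, filtration scintillation detection.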
SMILES,outcome,AC50
Cc1nn(C)c(Oc2ccccc2)c1C=NOCc1ccc(C(=O)OC(C)(C)C)cc1,inactive,
CCOC(=O)NCCOc1ccc(Oc2ccccc2)cc1,,8.75 µM (active)
CC(C)(C)[C@@H](O)[C@@H](Cc1ccc(Cl)cc1)n1cncn1,,4.16 µM (active)
CCN(Cc1c(F)cccc1Cl)c1c([N+](=O)[O-])cc(C(F)(F)F)cc1[N+](=O)[O-],inactive,
N#CSCSc1nc2ccccc2s1,,42.1 µM (active)
CC(=O)[C@H]1CC[C@H]2[C@@H]3CCC4=CC(=O)CC[C@]4(C)[C@H]3CC[C@]12C,inactive,

# Target: Peroxisome proliferator-activated receptor gamma (Homo sapiens) (UniProt P37231)
# Experiment: NVS_NR_hPPARg: NovaScreen (NVS) Nuclear Receptor Binding Assay for human Peroxisome Proliferator-activated Receptor gamma (PPARg) (AID 2283370)
# Outline: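 Extracted receptor protein, cell-free; compound incubated 2 h then fluorescence polarization read. Baseline: DMSO. Actives from 25 uM duplicate screen re-run across concentrations.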
# Sequence of Peroxisome proliferator-activated receptor gamma (Homo sapiens) (P37231 whole entry, looked up): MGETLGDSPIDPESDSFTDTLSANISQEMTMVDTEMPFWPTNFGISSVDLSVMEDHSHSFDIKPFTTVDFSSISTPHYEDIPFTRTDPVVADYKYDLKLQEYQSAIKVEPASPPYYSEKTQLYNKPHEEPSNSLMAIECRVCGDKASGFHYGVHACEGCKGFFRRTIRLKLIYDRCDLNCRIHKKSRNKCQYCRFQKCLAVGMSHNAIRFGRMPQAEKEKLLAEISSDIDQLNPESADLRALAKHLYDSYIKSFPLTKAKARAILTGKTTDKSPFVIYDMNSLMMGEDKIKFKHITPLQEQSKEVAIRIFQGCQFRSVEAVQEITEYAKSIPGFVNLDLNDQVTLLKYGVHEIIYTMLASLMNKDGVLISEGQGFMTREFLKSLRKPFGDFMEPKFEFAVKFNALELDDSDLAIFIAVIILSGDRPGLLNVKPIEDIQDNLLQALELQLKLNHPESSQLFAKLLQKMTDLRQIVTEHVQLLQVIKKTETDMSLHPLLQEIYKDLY
SMILES,outcome,AC50
c1ccc(Nc2ccccc2)cc1,inactive,
CCN(CC)C(=O)c1cccc(C)c1,inactive,
CCOC(=O)C(C)Oc1ccc(Oc2nc3ccc(Cl)cc3o2)cc1 (configuration not stated),inactive,
O=C(O)c1ccccc1,inactive,
CCC(C)OC(=O)N1CCCCC1CCO (configuration not stated),inactive,
COc1nc(C)nc(NC(=O)NS(=O)(=O)c2ccccc2OCCCl)n1,inactive,
N#CSCSc1nc2ccccc2s1,inactive,
CCOC(=O)[C@H](C)Oc1ccc(Oc2nc3ccc(Cl)cc3o2)cc1,inactive,
C#CCOC(=O)[C@@H](C)Oc1ccc(Oc2ncc(Cl)cc2F)cc1,inactive,
O=C(O)C1(C(=O)Nc2ccc(Cl)cc2Cl)CC1,,8.65 µM (active)
O=C(Nc1ccc([N+](=O)[O-])cc1Cl)c1cc(Cl)ccc1O,inactive,
CCCN(CCC)c1c([N+](=O)[O-])cc(C(F)(F)F)c(N)c1[N+](=O)[O-],inactive,
CC(=O)[C@H]1CC[C@H]2[C@@H]3CCC4=CC(=O)CC[C@]4(C)[C@H]3CC[C@]12C,inactive,4.07 µM (active)
CCOC(=O)COc1cc(-n2ncc(C(F)(F)F)c(C)c2=O)c(F)cc1Cl,inactive,
